Screen size: about 310,000 compounds; about 14,000 (4.5%) showed an effect of 50% or more. Effects have a minus sign here. The list comes from a sample in which strong results are over-represented; it also holds similar structures and randomly drawn compounds.
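Note: peak tail current of the secondary pulse compared with the same well before compound.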

The target in the experiment is human ether-à-go-go-related gene (hERG) potassium channel (human, UniProt Q12809). In words: primary screen, population patch clamp on CHO cells stably expressing hERG; higher = less effect of the substance.
Sequence of human ether-à-go-go-related gene (hERG) potassium channel (Q12809 whole entry, looked up): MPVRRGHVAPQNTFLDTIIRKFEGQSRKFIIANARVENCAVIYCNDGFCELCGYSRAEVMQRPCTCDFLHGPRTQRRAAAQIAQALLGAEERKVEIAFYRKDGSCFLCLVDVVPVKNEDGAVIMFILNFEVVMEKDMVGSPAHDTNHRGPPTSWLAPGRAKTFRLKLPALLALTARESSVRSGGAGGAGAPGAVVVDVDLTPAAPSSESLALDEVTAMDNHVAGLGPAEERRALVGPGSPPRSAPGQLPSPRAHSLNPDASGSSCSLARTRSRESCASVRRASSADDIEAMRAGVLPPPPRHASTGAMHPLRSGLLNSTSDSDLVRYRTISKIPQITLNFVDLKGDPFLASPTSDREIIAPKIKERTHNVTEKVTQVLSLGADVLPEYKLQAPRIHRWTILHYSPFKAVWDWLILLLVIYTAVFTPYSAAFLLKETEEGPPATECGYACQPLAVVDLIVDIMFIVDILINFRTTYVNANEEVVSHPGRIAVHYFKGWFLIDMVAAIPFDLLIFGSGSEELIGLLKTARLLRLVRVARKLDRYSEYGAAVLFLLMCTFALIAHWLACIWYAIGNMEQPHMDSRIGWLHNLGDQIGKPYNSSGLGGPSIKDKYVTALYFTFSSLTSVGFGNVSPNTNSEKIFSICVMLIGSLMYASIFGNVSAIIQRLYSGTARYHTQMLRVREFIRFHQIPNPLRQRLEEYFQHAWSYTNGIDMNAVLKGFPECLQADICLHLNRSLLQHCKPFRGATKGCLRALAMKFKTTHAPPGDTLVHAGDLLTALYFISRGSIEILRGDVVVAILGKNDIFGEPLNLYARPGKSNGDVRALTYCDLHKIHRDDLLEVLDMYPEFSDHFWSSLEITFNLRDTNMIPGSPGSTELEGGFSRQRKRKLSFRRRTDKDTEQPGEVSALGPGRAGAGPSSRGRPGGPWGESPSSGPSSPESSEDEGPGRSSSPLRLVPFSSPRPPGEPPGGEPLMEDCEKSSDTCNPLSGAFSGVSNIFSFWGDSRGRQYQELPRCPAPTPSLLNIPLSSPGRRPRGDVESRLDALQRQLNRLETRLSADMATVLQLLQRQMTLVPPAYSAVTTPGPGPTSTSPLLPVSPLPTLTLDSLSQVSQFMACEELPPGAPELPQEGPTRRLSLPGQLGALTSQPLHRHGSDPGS
Take `CC1(C)CC2CC(C)(CN2S(=O)(=O)c2ccc(F)cc2F)C1` (centres unmarked): the “hERG current change (%, negative = inhibition) at 10uM” value is -11.8%.
As for `Cc1ccccc1C1c2[nH]c3ccccc3c2C[C@H]2C(=O)N(c3ccccc3C(=O)NCCCN3CCOCC3)C(=O)N12` (some centres unmarked), the figure is -21.3%.
As for `CSc1ccccc1C(=O)NC(C)c1ccc(-n2ccnc2)cc1` (centres unmarked), the figure is -39.7%; as for `O=C(O)C(=O)O.O=C(c1cccs1)N1CCN(Cc2cccc([N+](=O)[O-])c2)CC1`, -33.1%; as for `O=c1c(Cl)c(NCc2ccccc2Cl)cnn1C12CC3CC(CC(C3)C1)C2`, -5.06%.
Regarding `O=C1N(Cc2cccc(Cl)c2)C[C@@H]2C[C@@H](c3cccn3-c3ccccn3)N3CCC[C@@]123`, the “hERG current change (%, negative = inhibition) at 10uM” value is recorded as -73.5%.
As for `COC(=O)c1c(NC(=O)c2ccco2)sc2c1CC(C)(C)NC2(C)C`, the figure is -21.2%.
As for `O=C(CCNC(=O)c1ccc([N+](=O)[O-])cc1)NC1CCCCCC1`, the figure is -25.3%.
As for `CC(C)COC(=O)c1ccc(NC(=O)C2C3CCC(C3)C2C(=O)O)cc1` (centres unmarked), the figure is 7.41%; as for `Cc1ccc(C(=O)N(Cc2cccnc2)Cc2cc3cc(C)ccc3n3nnnc23)cc1`, -23.8%; as for `COC(=O)NCC(c1ccco1)N1CCN(c2ccc(F)cc2)CC1` (centres unmarked), -1.75%.
Consider `CCC(CC)NC(=O)c1nn(Cc2ccccc2)c(=O)c2ccccc12`, for which the “hERG current change (%, negative = inhibition) at 10uM” value is 10.9%.
Regarding `COc1ccc(C(=O)Nc2ccc(NC(=O)c3cccs3)cc2)cc1Cl`, the “hERG current change (%, negative = inhibition) at 10uM” value is given as 27.5%.
Consider `Cc1ccc2cc3cc(C(=O)NCCCN4CCCCCC4)oc3nc2c1`, for which the “hERG current change (%, negative = inhibition) at 10uM” value was -50.6%.
`Brc1ccc(C=Nc2ccc(Nc3ccccc3)cc2)s1`: the “hERG current change (%, negative = inhibition) at 10uM” value is 9.59%.
For `Cc1cccc(C)c1NC(=O)CNc1ccccc1`, the “hERG current change (%, negative = inhibition) at 10uM” value is reported as 5.02%.
Next, `Cc1ccc(CN(C)Cc2cc(=O)oc3cc(C)c(Cl)cc23)cc1`: 14.9%; `Cl.O=C(CN1CCN(c2ccc(F)cc2)CC1)N1CCC(Cc2ccccc2)CC1`: -30.3%.
For `CCN(C(=O)COC(=O)c1cn(-c2ccccc2)nc1-c1ccccc1)C1CCS(=O)(=O)C1` (centres unmarked), the “hERG current change (%, negative = inhibition) at 10uM” value is -75.9%.
For `COCCNC(=O)Cc1cn(C)c2ccccc12`, the “hERG current change (%, negative = inhibition) at 10uM” value is given as 4.15%.
In the case of `Cc1ccc(C2(C)NC(=O)N(CC(=O)Nc3cc(C)on3)C2=O)cc1` (centres unmarked), the “hERG current change (%, negative = inhibition) at 10uM” value stood at -10.7%.
Next, `O=C(Nc1ccc2c(c1)OCO2)c1ccccc1SCC(=O)N1CCCC1`: 5.23%.
For the molecule `CCCCN(CCCNC(=O)C1CCN(S(=O)(=O)CC)CC1)c1ccccc1`, the “hERG current change (%, negative = inhibition) at 10uM” value was -51.1%.
Consider `O=C(O)C(=O)O.O=C(c1ccccc1)N1CCN(C2CCCCC2)CC1`, for which the “hERG current change (%, negative = inhibition) at 10uM” value amounted to -31.9%.
Next, `CC1=C(C(=O)OCc2ccccc2)C(c2ccc(C#N)cc2)NC(=O)N1CCCC(=O)O` (centres unmarked): 10.9%.
`CC(=O)c1ccc(S(=O)(=O)NC2CC(=O)N(c3ccc4c(c3)OCCO4)C2)cc1` (centres unmarked): the “hERG current change (%, negative = inhibition) at 10uM” value was 5.79%.
As for `CC1CCCN(CCCNC(=O)c2cn(C)c3ccc(S(=O)(=O)N(C)C4CCCCC4)cc3c2=O)C1` (centres unmarked), the figure is -71.4%.
Next, `CCN(C(=O)CSc1nc2ccccc2c(=O)n1C(C)COC)C1CCS(=O)(=O)C1` (centres unmarked): -22.8%.
Next, `CC(C)C1Oc2ccccc2N(CC(=O)N(C)C2CCCCC2)C1=O` (centres unmarked): -10.1%.
On to `Cl.c1ccc(-c2ccccc2OCCOCCN2CCc3ccccc3C2)cc1`, for which the “hERG current change (%, negative = inhibition) at 10uM” value was -28.7%.
Take `CS(=O)(=O)N1CCN(c2ccccc2NC(=O)c2ccc([N+](=O)[O-])o2)CC1`: the “hERG current change (%, negative = inhibition) at 10uM” value stood at -25.2%.
With `CCOc1ccccc1CN1CCCC(CNS(=O)(=O)c2ccc(OC)cc2)C1` (centres unmarked), the “hERG current change (%, negative = inhibition) at 10uM” value is recorded as -63.7%.
Regarding `Cc1ccc(NC(=O)CCN2CCCCC2)cc1.Cl`, the “hERG current change (%, negative = inhibition) at 10uM” value is listed as -0.243%.
As for `Cn1nc(C(=O)N2CCN(C(c3ccccc3)c3ccccc3)CC2)c2ccccc2c1=O`, the figure is -35.2%; as for `COC(=O)CSc1nnc(-c2cccnc2)n1-c1cc(OC)cc(OC)c1`, -19.3%.
Consider `O=C(COc1c(Br)cc(Br)cc1Br)N/N=C/c1ccco1`, for which the “hERG current change (%, negative = inhibition) at 10uM” value is given as 14.2%.
Next, `O=C(O)CCN1C(=O)CC(N2C(=O)/C(=C/c3ccc(Cl)cc3)SC2=S)C1=O` (centres unmarked): 18.8%.
As for `CN1CCN(CC(O)COC(c2ccc(Cl)cc2)c2ccc(Cl)cc2)CC1.Cl` (centres unmarked), the figure is -69.3%; as for `COc1ccccc1C(=O)N(CCC1CCCN1C)c1nc2ccccc2s1` (centres unmarked), -50.9%; as for `CC(=O)NC(CC(=O)Nc1nc(-c2ccccc2)c(C(C)=O)s1)c1ccccc1` (centres unmarked), -44.4%.
For `Cl.c1coc(CNc2ncnc3ccccc23)c1`, the “hERG current change (%, negative = inhibition) at 10uM” value is 2.88%.
Next, `CN(C(=O)COC(=O)CCC(=O)c1ccccc1)c1c(N)n(Cc2ccccc2)c(=O)[nH]c1=O`: 14.1%; `COc1ccc(-n2nc3c(N4CCC(C(=O)N5CCC(C)CC5)CC4)nnc(C)c3c2C)cc1`: -46.3%.
As for `COC(=O)C1=C(c2ccc(C(C)=O)cc2)C[C@@H]2CC[C@H]1N2C(=O)N1CCCC1`, the figure is 0.9%; as for `CN(c1ccccc1)S(=O)(=O)c1cccc(C(=O)OCC(=O)Nc2ccc3[nH]c(=O)[nH]c3c2)c1`, 19.6%; as for `C/C(CC(=O)Nc1cccc2c1CCCC2)=N\NC(=O)c1cccc2ccccc12`, -7.31%.
Next, `CCN1CCN(c2nc(NCCO)c3ccccc3n2)CC1.Cl`: -16.7%.
On to `CCOC(=O)N1CCc2c(sc3nc(SC(C)C)n(N)c(=O)c23)C1`, for which the “hERG current change (%, negative = inhibition) at 10uM” value is on record as -20.9%.
Next, `Cc1ccc(-c2nn(C)c(=O)c3ccccc23)cc1CNC(=O)c1ccco1`: -36.7%; `Cc1cccc(CNc2ccc(C(CC(N)=O)NC(=O)Cc3cccc4ccccc34)cc2[N+](=O)[O-])c1` (centres unmarked): 7.02%.
As for `CC(C)(C)C(=O)OCc1nc(-c2ccc3c(c2)OCCO3)cs1`, the figure is 10.8%; as for `COc1ccc(CCNC(=O)C2CC3Cn4c(nc5ccccc54)C3N2Cc2ccccc2)cc1` (centres unmarked), -49.7%.
As for `O=C(NCCCn1ccnc1)/C(=C/c1ccc(Cl)cc1)NC(=O)c1ccccc1`, the figure is -74.7%; as for `CCN(CC)CCCNC(=O)c1cc(-c2ccc(Cl)cc2)on1`, -63.4%; as for `Cc1sc(NC(=O)CSc2nnc(C(C)C)n2C)c(C#N)c1C`, -1.79%.
As to `Cc1onc(-c2ccccc2Cl)c1C(=O)Nc1cccc(-c2nc3ncccn3c2C)c1`, the “hERG current change (%, negative = inhibition) at 10uM” value was -63%.
Next, `C=CCc1ccccc1OCC(O)CN1CCN(c2ccccc2F)CC1.Cl` (centres unmarked): -40.9%.
Turning to `CCc1nnc(NC(=O)C2(C)COC(c3ccc(OC)cc3)OC2)s1` (centres unmarked), the “hERG current change (%, negative = inhibition) at 10uM” value was 10.1%.
`C/C(CCc1oc2ccc(Cl)cc2c1-c1ccc(C)o1)=N\O`: the “hERG current change (%, negative = inhibition) at 10uM” value is 22.9%.
As for `COc1ccc(S(=O)(=O)N2CCCCCC2)cc1C(=O)N(C)Cc1ccc(Cl)cc1Cl`, the figure is -23.1%; as for `O=C(CNC(=O)N1CC(=O)Nc2ccccc21)NCc1cccc(Cl)c1`, 12.8%; as for `Nc1nc(CN2CCN(Cc3ccc4c(c3)OCO4)CC2)nc(Nc2ccccc2)n1`, -75.6%.
